Active and inactive are the calls of the source.

A short description of assay [1]: binders of probe aFSTL3 on microarray, primary screen, stem cell growth factor project, biochemical, small-molecule microarray, fluorescence 635/667 (AID 1064).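 Further: measures binding of the biotinylated anti-FSTL3 antibody to printed compounds.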 The conditions noted are these: higher = more signal.
A short description of assay [2]: binders from COS7 lysate, DM2A8 probe, primary screen, torsin A project, cell lysate, small-molecule microarray, fluorescence 635/667 (AID 1065). To be noted: higher = more signal, COS7 lysate expressing mutant human TOR1A.
Assay [3] is described as follows: binders of probe aFGF2 on microarray, primary screen, stem cell growth factor project, biochemical, small-molecule microarray, fluorescence 635/667 (AID 1067).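 Further: measures binding of biotinylated aFGF2 protein to printed compounds on slides; z-score merges feature fluorescence and signal-to-noise across triplicate slides.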 To be noted: higher = more signal.
Assay [4] in a line: binders of probe aFGF10 on microarray, primary screen, stem cell growth factor project, biochemical, small-molecule microarray, fluorescence 635/667 (AID 1071).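 Further: score merges 667 nm spot intensity and signal to noise from triplicate slides.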 To be noted: higher = more signal.
The target of assay [5] is Neurogenic locus notch homolog protein 2 (Homo sapiens) (UniProt Q04721). Kind of assay: Notch2 binders on small-molecule microarrays, primary screen, biochemical, small-molecule microarray, 635 nm fluorescence, stem cell growth factors (AID 1073). To be noted: Notch2 binding, higher = more signal.
Sequence of Neurogenic locus notch homolog protein 2 (Homo sapiens) (Q04721 whole entry, looked up, canonical isoform): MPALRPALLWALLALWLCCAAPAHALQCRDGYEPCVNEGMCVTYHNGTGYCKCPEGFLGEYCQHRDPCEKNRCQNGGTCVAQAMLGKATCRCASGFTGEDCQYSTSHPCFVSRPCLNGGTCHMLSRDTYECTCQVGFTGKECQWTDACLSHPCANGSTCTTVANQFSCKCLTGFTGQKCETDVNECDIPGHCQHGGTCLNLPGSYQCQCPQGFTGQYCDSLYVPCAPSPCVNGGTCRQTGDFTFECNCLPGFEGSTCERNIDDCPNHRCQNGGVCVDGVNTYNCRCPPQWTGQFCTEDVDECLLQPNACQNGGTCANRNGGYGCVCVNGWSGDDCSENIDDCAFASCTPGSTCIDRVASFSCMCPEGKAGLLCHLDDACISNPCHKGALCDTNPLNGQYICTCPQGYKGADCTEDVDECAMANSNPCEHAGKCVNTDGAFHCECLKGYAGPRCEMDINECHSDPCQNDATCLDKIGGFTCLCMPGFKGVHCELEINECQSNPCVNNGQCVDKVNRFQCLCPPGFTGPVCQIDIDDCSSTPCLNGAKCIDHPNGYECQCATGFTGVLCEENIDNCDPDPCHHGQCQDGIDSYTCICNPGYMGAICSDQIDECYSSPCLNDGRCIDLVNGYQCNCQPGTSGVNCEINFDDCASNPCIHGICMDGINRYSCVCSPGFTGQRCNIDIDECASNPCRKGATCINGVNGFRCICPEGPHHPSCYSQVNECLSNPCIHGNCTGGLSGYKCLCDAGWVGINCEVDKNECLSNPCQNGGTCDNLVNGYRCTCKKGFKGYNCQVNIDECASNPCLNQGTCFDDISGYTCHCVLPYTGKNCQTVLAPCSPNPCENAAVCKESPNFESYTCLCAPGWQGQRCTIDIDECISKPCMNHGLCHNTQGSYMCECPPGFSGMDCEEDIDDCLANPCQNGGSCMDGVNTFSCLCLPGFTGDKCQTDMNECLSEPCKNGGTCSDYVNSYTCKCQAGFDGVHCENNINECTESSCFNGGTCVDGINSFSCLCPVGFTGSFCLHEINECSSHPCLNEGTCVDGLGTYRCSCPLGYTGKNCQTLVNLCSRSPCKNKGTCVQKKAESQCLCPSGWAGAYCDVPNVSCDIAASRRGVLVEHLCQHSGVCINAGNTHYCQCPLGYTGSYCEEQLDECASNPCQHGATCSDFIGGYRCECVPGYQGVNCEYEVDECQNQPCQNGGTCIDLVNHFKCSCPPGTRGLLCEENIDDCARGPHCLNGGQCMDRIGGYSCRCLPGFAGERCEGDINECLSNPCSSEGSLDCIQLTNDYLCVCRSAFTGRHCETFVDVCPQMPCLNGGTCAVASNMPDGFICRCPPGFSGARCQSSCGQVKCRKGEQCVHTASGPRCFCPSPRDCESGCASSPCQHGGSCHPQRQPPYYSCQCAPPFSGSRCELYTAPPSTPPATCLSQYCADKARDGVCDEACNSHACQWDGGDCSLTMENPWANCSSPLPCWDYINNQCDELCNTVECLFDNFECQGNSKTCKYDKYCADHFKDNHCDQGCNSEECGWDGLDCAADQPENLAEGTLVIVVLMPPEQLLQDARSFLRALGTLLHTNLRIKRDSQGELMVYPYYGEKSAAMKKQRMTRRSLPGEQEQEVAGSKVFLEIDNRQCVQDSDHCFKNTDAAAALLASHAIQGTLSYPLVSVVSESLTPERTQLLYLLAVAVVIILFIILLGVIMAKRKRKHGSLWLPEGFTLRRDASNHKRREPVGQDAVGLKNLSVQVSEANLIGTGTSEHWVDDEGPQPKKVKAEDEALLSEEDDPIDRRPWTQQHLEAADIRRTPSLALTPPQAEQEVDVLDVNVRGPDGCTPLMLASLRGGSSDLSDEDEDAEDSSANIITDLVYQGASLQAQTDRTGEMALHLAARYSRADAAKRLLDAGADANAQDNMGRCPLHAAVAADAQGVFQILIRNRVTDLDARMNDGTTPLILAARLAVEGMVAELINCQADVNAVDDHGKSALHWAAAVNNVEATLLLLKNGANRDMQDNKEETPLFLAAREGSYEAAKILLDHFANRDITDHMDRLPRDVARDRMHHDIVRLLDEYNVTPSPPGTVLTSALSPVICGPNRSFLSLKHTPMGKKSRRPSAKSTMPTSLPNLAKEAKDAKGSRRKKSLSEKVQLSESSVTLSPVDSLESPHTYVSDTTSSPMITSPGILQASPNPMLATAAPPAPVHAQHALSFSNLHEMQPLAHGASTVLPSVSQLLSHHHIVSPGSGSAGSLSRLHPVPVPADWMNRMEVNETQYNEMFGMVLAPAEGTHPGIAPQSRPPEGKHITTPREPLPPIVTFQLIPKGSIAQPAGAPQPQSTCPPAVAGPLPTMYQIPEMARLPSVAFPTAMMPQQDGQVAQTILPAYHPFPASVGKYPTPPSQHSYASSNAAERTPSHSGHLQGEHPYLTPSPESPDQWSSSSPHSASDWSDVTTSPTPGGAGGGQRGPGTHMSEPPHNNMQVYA
The target of assay [6] is Pro-neuregulin-1, membrane-bound isoform (Homo sapiens) (UniProt Q02297). In words: NRG1 binders on small-molecule microarrays, primary screen, psychiatric disease protein project, biochemical, small-molecule microarray, fluorescence 635/667 (AID 1075).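 Further: score combines 667 nm spot fluorescence with signal to noise.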 The conditions noted are these: NRG1 binding, 635 nm fluorescence, higher = more signal.
Sequence of Pro-neuregulin-1, membrane-bound isoform (Homo sapiens) (Q02297 whole entry, looked up, the tested form may be a part, canonical isoform): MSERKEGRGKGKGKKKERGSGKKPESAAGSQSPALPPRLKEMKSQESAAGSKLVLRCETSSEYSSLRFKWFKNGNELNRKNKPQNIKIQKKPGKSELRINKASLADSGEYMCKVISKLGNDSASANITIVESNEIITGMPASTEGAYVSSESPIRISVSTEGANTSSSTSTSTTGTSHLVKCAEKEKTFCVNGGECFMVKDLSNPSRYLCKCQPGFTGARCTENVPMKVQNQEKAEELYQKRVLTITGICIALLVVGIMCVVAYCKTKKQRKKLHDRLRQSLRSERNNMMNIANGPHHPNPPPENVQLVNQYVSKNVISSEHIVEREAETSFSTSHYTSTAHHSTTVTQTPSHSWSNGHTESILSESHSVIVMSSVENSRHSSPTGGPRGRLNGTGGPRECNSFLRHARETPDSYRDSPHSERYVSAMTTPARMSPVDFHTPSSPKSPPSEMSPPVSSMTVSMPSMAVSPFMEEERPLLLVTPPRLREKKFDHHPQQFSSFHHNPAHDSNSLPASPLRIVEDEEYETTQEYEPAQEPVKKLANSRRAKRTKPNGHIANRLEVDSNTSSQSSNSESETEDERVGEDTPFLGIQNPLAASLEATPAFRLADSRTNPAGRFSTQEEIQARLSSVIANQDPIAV
The test system of assay [7] is Neuregulin-1 EGF-like domain. Kind of assay: binders of neuregulin-1 EGF-like domain, primary screen, biochemical, small-molecule microarray, 635 nm fluorescence (AID 1081).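 Further: binding of the protein to compounds printed on small-molecule microarray slides.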 To be noted: small-molecule microarray binding, higher = more signal.
Assay [8] is described as follows: FRG1 promoter luciferase signal modulators, primary screen, FRG1 inhibition for FSHD, cell-based, C2C12 myotubes, firefly/Renilla luciferase, luminescence (AID 1084). To be noted: higher = more signal, called active from +8 up or from −8 down.
Assay [9] in a line: binders of probe aFST on microarray, primary screen, stem cell growth factor project, biochemical, small-molecule microarray, fluorescence 635/667 (AID 1086).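 Further: score merges 667 nm fluorescence with signal-to-noise of each printed compound spot.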 To be noted: higher = more signal.
Assay [10] can be described thus: binders of probe aHhip on microarray, primary screen, stem cell growth factor project, biochemical, small-molecule microarray, fluorescence 635/667 (AID 1087).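 Further: score merges spot fluorescence at 667nm with spot signal to noise ratio.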 The conditions noted are these: higher = more signal.
In assay [11] the test system is PRMT1 (protein arginine N-methyltransferase 1). Kind of assay: PRMT1 binders on small-molecule microarrays, primary screen, biochemical, small-molecule microarray, 635 nm fluorescence (AID 1088).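 Further: binding of Prmt1 protein to compounds spotted on small-molecule microarray slides.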 To be noted: small-molecule microarray binding, higher = more signal.
Assay [12] is described as follows: yeast growth modulation, basal conditions, primary screen, YJM789 clinical isolate, OD600, 24 h (AID 1089).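 Further: growth of clinical yeast isolate S. cerevisiae YJM 789 seeded 1000 cells per well; test concentration not given here.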 To be noted: S. cerevisiae YJM789 growth, higher = more signal, called active from +8 up or from −8 down.
Assay [13] is described as follows: fission yeast growth modulation, primary screen, strain 972, OD600, 24 h, no modulator (AID 1090).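 Further: basal condition with compound alone and no growth modifier present; test concentration not given here.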 The conditions noted are these: S. pombe 972 growth, higher = more signal, called active from +8 up or from −8 down.
Assay [14] can be described thus: S. cerevisiae growth modulation with rapamycin, primary screen, strain BY4716, OD600, 96 h (AID 1091). Further: test concentration not given here. The conditions noted are these: higher = more signal, called active from +8 up or from −8 down.
The target of assay [15] is Torsin-1A-interacting protein 2 (Homo sapiens) (UniProt Q8NFQ8). In words: LULL1 binders on small-molecule microarray, primary screen, cell lysate, human LULL1 lysate, 635/667 nm fluorescence (AID 1092).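 Further: probe is lysate of COS7 cells overexpressing human LULL1; score merges per-feature 667 nm fluorescence with signal-to-noise.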 The conditions noted are these: hLULL1 lysate binding, 635 nm fluorescence, higher = more signal.
Sequence of Torsin-1A-interacting protein 2 (Homo sapiens) (Q8NFQ8 whole entry, looked up): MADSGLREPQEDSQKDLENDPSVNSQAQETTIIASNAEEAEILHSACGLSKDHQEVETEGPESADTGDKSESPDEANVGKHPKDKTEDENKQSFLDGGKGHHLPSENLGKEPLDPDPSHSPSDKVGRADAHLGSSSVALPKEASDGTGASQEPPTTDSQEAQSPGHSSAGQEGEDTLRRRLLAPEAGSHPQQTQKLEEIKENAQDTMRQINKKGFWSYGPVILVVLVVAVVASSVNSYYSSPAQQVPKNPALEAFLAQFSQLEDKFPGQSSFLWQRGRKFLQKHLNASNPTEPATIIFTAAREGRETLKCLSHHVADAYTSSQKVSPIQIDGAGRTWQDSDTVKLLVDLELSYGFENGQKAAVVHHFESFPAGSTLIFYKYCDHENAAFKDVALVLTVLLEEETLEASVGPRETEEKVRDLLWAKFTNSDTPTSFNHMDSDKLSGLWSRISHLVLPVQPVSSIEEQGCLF
Assay [16] in a line: E. coli growth modulation, two-sided OD650, primary screen, E. coli filamentation project, strain DRC41, 24 h (AID 1093).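 Further: MC1000 strain lacking acrAB efflux and sulA so SOS filamentation is blocked; test concentration not given here.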 To be noted: OD650, 24 h, higher = more signal, called active from +8 up or from −8 down.
Assay [17] in a line: small-molecule microarray binders of probe aLefty2, primary screen, biochemical, biotinylated probe, 635/667 nm fluorescence (AID 1094).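 Further: score merges spot fluorescence near 667 nm with spot signal-to-noise ratio.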 To be noted: higher = more signal.
For assay [18], the system named is Noggin (protein binding on small-molecule microarray). In words: Noggin binders on small-molecule microarray, primary screen, biochemical, 635/667 nm fluorescence (AID 1095).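 Further: score merges 667 nm feature fluorescence with signal to noise over triplicate slides.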 To be noted: 635 nm fluorescence, higher = more signal.
The target of assay [19] is Neurogenic locus notch homolog protein 3 (Homo sapiens) (UniProt Q9UM47). Kind of assay: NOTCH3 binders on small-molecule microarray, primary screen, biochemical, 635/667 nm fluorescence (AID 1096). To be noted: NOTCH3 binding, 635 nm fluorescence, higher = more signal.
Assay [20] in a line: small-molecule microarray binders of probe aEGFR, primary screen, biochemical, biotinylated probe, 635/667 nm fluorescence (AID 1097).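 Further: probe is a biotinylated anti-EGFR antibody binding compounds printed on slides; score combines fluorescence near 667 nm and signal to noise of each spot.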 The conditions noted are these: higher = more signal.

In the case of `CC[C@@H]1C=C(C(=O)O)[C@H](c2ccccc2)N1S(=O)(=O)c1ccc(C)cc1`, the composite z-score in assay [1] worked out at 0.262; in assay [2], 0.577; in [3], 0.0663; in [4], 0.829; in [5], 1.53; in assay [6], 1.19. Moreover, the composite z-score in [7] is 1.38; in assay [9] it was 0.635; in [10] it was -0.0296; in assay [11], 0.598; in assay [15], 2.87; in assay [17] it was 0.262. Also, the composite z-score was 0.103 in assay [18], 0.981 in assay [19] and 0.0638 in [20]. Besides, the z-score in assay [8] is -1.24 (inactive); in assay [12], -1.14 (inactive); in assay [13], 0.231 (inactive); in assay [14], -0.12 (inactive); in assay [16], -0.749 (inactive).
Take `[N-]=[N+]=Nc1ccccc1C[C@]1(C(=O)NCC(O)CO)COC(c2ccc(OCCCO)cc2)=N1` (stereo not given in full): the composite z-score in assay [1] was 0.502; in assay [2], 0.475; in assay [3] it was 0.0154; in [4], 0.859; in assay [5], -0.33; in [6] it was 1.43. For the same compound, the composite z-score was 1.14 in [7]; 0.255 in assay [9]; -0.0994 in [10]; 0.149 in assay [11]; 3.11 in [15]; 0.23 in assay [17]. Also, the figures for the composite z-score in [18], in assay [19] and in [20] were -0.906, -1.26 and 0.58, respectively. In addition, the z-score in assay [8] was 2.1 (inactive); in assay [12], 0.887 (inactive); in assay [13], -0.13 (inactive); in assay [14], 0.69 (inactive); in [16], 1.05 (inactive).
With `CCOC(=O)C[C@H]1[C@H](OC(=O)c2ccc(C(=O)c3ccccc3)cc2)[C@@H](NC(=O)c2ccc3ccccc3n2)c2cc(OCCCO)ccc2N1C(=O)Cc1ccc(OC)cc1`, the composite z-score in [1] was -0.379; in assay [2] it was 0.123; in [3], -0.0807; in assay [4], 0.289; in assay [5] it was 0.599; in assay [6] it was 0.252. Also, the composite z-score was -0.261 in assay [7]; 0.121 in assay [9]; 0.0501 in [10]; 0.517 in [11]; 1.36 in [15]; -0.157 in assay [17]. Besides, the figures for the composite z-score in assay [18], in assay [19] and in assay [20] were 0.842, 0.312 and -0.206, respectively. Besides, the z-score in [8] was 0.673 (inactive); in [12] it was 1 (inactive); in assay [13] it was 1.04 (inactive); in assay [14], 0.949 (inactive); in assay [16] it was -0.57 (inactive).
Regarding `Cn1cccc1C(O)C1C=CC2C(=O)N(c3ccccc3)C(=O)C2N1Nc1ccccc1` (stereo not given), the composite z-score in [1] is -0.236; in [2] it was 0.401; in [3], 0.137; in assay [4], 0.925; in assay [5], 1.71; in assay [6] it was 1.91. The composite z-score was 1.17 in assay [7]; 0.706 in assay [9]; -0.136 in assay [10]; 1.56 in [11]; 3.37 in assay [15]; 0.27 in [17]. Besides, the composite z-score in assay [18] worked out at 0.781; in assay [19], 1.02; in assay [20] it was 0.0651. For the same compound, the z-score in assay [8] was 0.687 (inactive); in [12] it was 0.537 (inactive); in assay [13], 0.445 (inactive); in assay [14], 0.566 (inactive); in assay [16] it was -0.598 (inactive).
For `C#Cc1cc2ccccc2oc1=O`, the composite z-score is 0.985 in [1]; -0.109 in [2]; 0.153 in assay [3]; -0.232 in [4]; -1.81 in [5]; 0.785 in [6]. In addition, the composite z-score is 1.29 in assay [7]; -0.839 in assay [9]; -0.14 in [10]; 0.914 in assay [11]; 0.969 in [15]; -0.313 in [17]. Also, the composite z-score in assay [18] was -2.71; in assay [19], -1.32; in assay [20] it was -0.325. The z-score in [8] was 1.35 (inactive); in assay [12] it was -1.81 (inactive); in assay [13] it was -7.83 (inactive); in [14], -1.11 (inactive); in assay [16], -1.45 (inactive).
